Assay results: the supplement of paper PMC12636033
± gives the standard deviation of the averaged measurements. In all, about 33,000 sequences were measured (“E-score (rank enrichment, -0.5 to 0.5)”: median about -0.0028, highest 2% from about 0.23 on). The full list was thinned out, with the highest values kept by preference.

These sequences were tested on 2Sb-muMax20 (muMax20 with two 1,3-bis(methyl)benzene Cys staples, A13C/A17C and Q88C/A92C, C-terminal Lys) (assay: PBM 8-mer E-score (E-score (rank enrichment, -0.5 to 0.5)); higher = stronger preferential binding).
Experimental: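 Protein binding microarray (universal PBM chip covering all 10-mers in fixed probe flanks) with chemically synthesized human Max(13-93) bHLH-LZ analogs (not full-length Max) bearing noncanonical residues (hArg, Tha, Aib, Nle at 65) and aromatic Cys staples. Read-out per 8-mer (and its reverse complement): E-score (rank-based enrichment, -0.5 to 0.5) and Z-score of median probe intensity.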

Sequence	PBM 8-mer E-score
AATCACAC	0.131 ± 0.016
ACAACAAG	0.259 ± 0.0048
TCTCGCCA	0.0619 ± 0.024
AAGATACT	0.151 ± 0.031
GAGTGCAC	-0.0155 ± 0.11
TCGCCCAA	-0.0719 ± 0.021
GCCCGAAC	-0.0411 ± 0.062
ACGTGGGC	0.169 ± 0.022
AACCCAAA	0.0368 ± 0.14
AATATGAG	-0.034 ± 0.019
ATACTTTG	0.18 ± 0.031
CTGTTAAC	0.105 ± 0.041
ATCACCGA	-0.0646 ± 0.084
ACTGAAAA	0.0674 ± 0.026
AATAATGC	0.213 ± 0.083
CACACGTC	-0.172 ± 0.057
ATGTCGCG	-0.163 ± 0.042
ATGAGGGC	0.0989 ± 0.0016
GTATATAA	0.119 ± 0.015
ATATAAAT	0.2095 ± 0.00022
GTTTCTTA	0.0179 ± 0.046
AATGAGGC	0.0433 ± 0.059
GAAAGACC	-0.0392 ± 0.039
AGGGGTAA	0.202 ± 0.014
AGATTATG	-0.0162 ± 0.068

Sequence	PBM 8-mer E-score
GACTATTA	-0.0384 ± 0.062
AGCACGTC	-0.156 ± 0.042
CGGGGTAG	0.147 ± 0.071
CTAATTGA	0.053 ± 0.057
CAAAGGAA	0.047 ± 0.054
AGGGCGGC	-0.161 ± 0.057
AGCGTGGC	-0.119 ± 0.04
GAGATGCA	0.113 ± 0.076
ACCGGCTA	-0.152 ± 0.016
AATGCAAG	0.134 ± 0.016
AGGATAAT	0.148 ± 0.024
AAGACGTC	0.0152 ± 0.028
TAACGTTA	0.0083 ± 0.027
GTTGTCCA	0.00715 ± 0.051
AATATACT	0.0704 ± 0.03
CCGCCCCC	-0.265 ± 0.034
GTTCCCCA	0.0903 ± 0.0034
GCGCATAC	0.0299 ± 0.0056
AACATAAT	0.297 ± 0.014
TAACGCGA	0.0123 ± 0.0097
CCTCCCCA	0.346 ± 0.046
ATCGCCAA	-0.0483 ± 0.083
CCCCACCA	0.162 ± 0.035
ACTACGTC	0.0847 ± 0.0011
CATATATG	0.305 ± 0.007

Sequence	PBM 8-mer E-score
AGCGAAGA	-0.0699 ± 0.084
ATCTACTG	-0.00445 ± 0.014
AACCCATG	0.106 ± 0.067
GGAGGACA	-0.0957 ± 0.0057
TAGTATGA	0.233 ± 0.017
TAGACGAA	-0.053 ± 0.022
ACGCATAA	0.17 ± 0.01
CGCTACTC	-0.172 ± 0.031
ATTACGAG	0.164 ± 0.013
CCTAATTA	0.0703 ± 0.012
AACGTTCA	0.0627 ± 0.039
AGGGGCTG	0.252 ± 0.036
GTGTATTA	0.244 ± 0.061
ATTGTACC	0.178 ± 0.035
GTACGTTA	0.0622 ± 0.061
AAACTTGA	0.163 ± 0.048
AACATGCA	0.203 ± 0.011
GTTTCTGA	0.0103 ± 0.029
CGTGCCCC	0.0242 ± 0.014
ACGCTCTG	-0.0545 ± 0.0079
CAATGGTA	0.0764 ± 0.11
ACCATTAA	0.298 ± 0.038
TCCCACCA	-0.0255 ± 0.1
TATAGGAA	0.255 ± 0.038
AGCTGCCT	-0.1104 ± 0.00073

Sequence	PBM 8-mer E-score
GATGACCC	-0.157 ± 0.019
GTACAACA	0.159 ± 0.0065
GGCCCCAA	0.134 ± 0.045
AACAGTCC	-0.0613 ± 0.014
ATGGCCAC	-0.0293 ± 0.011
GTGCAATA	0.118 ± 0.07
GGGAATAC	0.0722 ± 0.022
TACATGCA	0.181 ± 0.0009
GATCAATC	-0.0898 ± 0.043
CAATAACG	0.105 ± 0.029
CATCATGA	0.0474 ± 0.048
AGCCTCAG	-0.0843 ± 0.053
CCAACAGC	-0.068 ± 0.0017
CCGTGATA	-0.132 ± 0.043
GACATAGA	-0.0561 ± 0.027
ATTCATAC	0.276 ± 0.044
ATGGGGCC	-0.148 ± 0.097
AACCCTTC	0.11 ± 0.054
ATTTGTTG	0.232 ± 0.0078
TCGAAAGA	0.0439 ± 0.024
ACCCACGC	0.0613 ± 0.043
AACAACAA	0.194 ± 0.033
CAACGTGG	0.11 ± 0.044
GGGCATCA	0.0183 ± 0.046
AGACGTGC	-0.124 ± 0.021

Sequence	PBM 8-mer E-score
CGGCCCCG	-0.0779 ± 0.064
CCAACGTA	-0.0251 ± 0.052
TTACCCAA	0.26885 ± 6.4e-05
ACCCCTCG	0.0393 ± 0.084
ATGTGTTG	0.197 ± 0.039
ACTGTTAG	-0.0514 ± 0.065
AAGATCTT	0.257 ± 0.052
ATGTGGAA	0.173 ± 0.015
GTCCCCTA	0.093 ± 0.011
ATTTGAGA	0.152 ± 0.034
GATATGAA	0.103 ± 0.013
ATCTCGAC	-0.0985 ± 0.011
ATGGGGGG	-0.078 ± 0.064
ACCCATCA	0.114 ± 0.044
CTTTTGTA	0.136 ± 0.035
ATAAAAGC	0.113 ± 0.0099
TGCCCGAA	-0.0214 ± 0.05
CAAAACTA	0.062 ± 0.059
CTATATTA	0.153 ± 0.015
ATTGATTA	0.0825 ± 0.032
AATTGGGT	0.2396 ± 0.0021
AGAAATGA	-0.0864 ± 0.0095
AAACCCCA	0.232 ± 0.033
CCCTACGC	0.0539 ± 0.023
AGCGATCG	0.235 ± 0.0084

Sequence	PBM 8-mer E-score
CCCCTTCA	0.294 ± 0.014
CTGTTTCC	-0.0107 ± 0.033
CTATTTTA	0.193 ± 0.048
GTATATAC	0.296 ± 0.039
ATATATAC	0.289 ± 0.038
CATTAGCC	-0.0287 ± 0.08
TCACGAGA	-0.0563 ± 0.015
CGCTTGTA	0.123 ± 0.13
CTTGTATA	0.164 ± 0.018
ACATTTTA	0.242 ± 0.054
CCCACCCG	0.335 ± 0.042
AAGTATAC	0.236 ± 0.038
AACATATT	0.2329 ± 0.0015
GGAATTAA	0.166 ± 0.031
ACGTGCAC	0.281 ± 0.028
CAAGGAGA	-0.121 ± 0.026
AGTCATTG	0.264 ± 0.034
CATGTAGC	0.084 ± 0.043
CGTGGGGA	0.0752 ± 0.016
AAGACCCA	0.042 ± 0.021
GTGCGCAC	0.157 ± 0.1
CCCAAATA	0.24 ± 0.02
CTCCCGCA	0.0448 ± 0.016
AAACCCTC	0.0564 ± 0.037
CCCCCAAC	-0.195 ± 0.066

Sequence	PBM 8-mer E-score
AGACACAA	0.00927 ± 0.0092
ATAAGAAT	0.104 ± 0.022
CATCCTGG	-0.145 ± 0.035
AAATATAA	0.21 ± 0.022
CTTAACAC	0.173 ± 0.015
ACGCCCCA	0.287 ± 0.062
AATTTATG	0.238 ± 0.043
AGAACACG	0.104 ± 0.028
ACGTCAAA	0.148 ± 0.052
CGAATGTC	-0.0317 ± 0.0078
TCACGTAA	-0.031 ± 0.021
ACTCAGAA	0.0145 ± 0.00035
ACGTCGGC	0.0307 ± 0.079
ATCACGTC	0.0586 ± 0.042
ATGTCTGC	-0.0456 ± 0.036
ACATGTAT	0.267 ± 0.0098
GCCCCGCC	0.233 ± 0.12
TATAATCA	0.263 ± 0.0093
AACCACGC	-0.0289 ± 0.036
ATGCCATG	0.026 ± 0.072
GAAAGCAA	0.0699 ± 0.014
CGACGGAA	-0.109 ± 0.041
GTCCCCGA	0.0628 ± 0.032
ATTAGTCA	0.172 ± 0.041
AGGTAAAC	-0.0251 ± 0.11

Sequence	PBM 8-mer E-score
CATTCATA	0.264 ± 0.046
AACCCTCC	-0.0982 ± 0.073
AGCTCTAG	-0.0829 ± 0.017
ACGTGGTA	0.216 ± 0.024
AAGGCAAT	0.0342 ± 0.0041
GGTGGGTA	0.282 ± 0.063
CTATGATA	0.0532 ± 0.035
ACAGGTCT	-0.101 ± 0.015
AACAAACC	0.0286 ± 0.068
CGGCGGGC	-0.184 ± 0.073
CAGTATAC	0.0863 ± 0.1
CCTTATTC	-0.00564 ± 0.062
CCGACGGC	-0.2 ± 0.038
ACCTTCCG	0.156 ± 0.054
CCTTGTTC	-0.00956 ± 0.048
AAAAAGTT	0.16 ± 0.014
CACATGTG	0.395 ± 0.00083
ACAACCAC	0.076 ± 0.093
CGAATCAG	-0.163 ± 0.065
CAAGATAA	0.253 ± 0.025
ATGTAGAA	0.245 ± 0.016
ATGAGGTG	0.103 ± 0.034
CTAAGGGC	-0.156 ± 0.055
AATGCATT	0.282 ± 0.018
ACTACTAT	0.173 ± 0.036

Sequence	PBM 8-mer E-score
GACGTGAA	-0.272 ± 0.011
CATACAAC	0.254 ± 0.0055
CAAAGCAA	0.173 ± 0.058
AAACCCTG	0.029 ± 0.12
TATATACA	0.173 ± 0.0038
ATCTACTC	-0.0796 ± 0.04
ATTATACC	0.237 ± 0.011
GGGGATTA	0.278 ± 0.013
AACGCGGA	-0.0532 ± 0.04
ACGTGGCC	-0.0906 ± 0.018
ACTTCACA	0.0282 ± 0.023
AAGTATGA	0.139 ± 0.069
AGGCCCGG	-0.321 ± 0.063
CTAACTAA	0.0585 ± 0.065
ACTTACTA	0.258 ± 0.042
ACGTATGC	0.238 ± 0.066
GGACTCAA	-0.0969 ± 0.07
AGTATTCC	0.115 ± 0.061
CCACATCC	0.00851 ± 0.069
ACAGTACC	-0.0999 ± 0.06
ATTGGGTA	0.161 ± 0.015
AATTGTAC	0.2375 ± 0.0016
AGTGGTAT	0.0204 ± 0.062
